{"source": "PubChem BioAssay (Tox21)", "note": "Records with an inconclusive call do not appear. The source made the active and inactive calls. Calls come from the whole dose curve; as a rule, active = well fitted curve in the direction sought with a large enough effect in the repeat runs; inconclusive = weak or mixed curves; inactive = no such curve, though single readings can be large; an effect the other way counts as inactive or inconclusive. % is set by controls: 0 for no effect and ±100 for the full control effect."}
{"assay": "qHTS RealTime-Glo MT Cell Viability Assay in HEK293 cells - 16 hour (AID 1224872); note: top concentration of the series differs between compounds; nearly all actives have a fitted effect of over 50% in size", "conditions": "RealTime-Glo luminescence; series mostly up to 76.8 µM; activity change, negative = cytotoxicity: at the top concentration", "summary_of_the_method": "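Viability tracked continuously by luminescence as live cells reduce a prosubstrate for NanoLuc; HEK293 cells preincubated 5 h, compound-treated at 37 C, and read at 0, 8, 16, 24, 32 and 40 h.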"}
{"smiles": "[N-]=[N+]=[N-]", "outcome": "inactive"}
{"smiles": "CCc1cccc(C)c1N(C(=O)CCl)C(C)COC", "note": "(centres undefined)", "outcome": "inactive"}
{"smiles": "CC(C)C1(C)N=C(c2nc3ccccc3cc2C(=O)O)NC1=O", "note": "(centres undefined)", "outcome": "inactive"}
{"smiles": "C#CCN(C)[C@H](C)Cc1ccccc1", "outcome": "inactive"}
{"smiles": "CN1C(=O)CN=C(c2ccccc2)c2cc(Cl)ccc21", "outcome": "inactive"}
{"smiles": "CC(Br)C(=O)O", "note": "(centres undefined)", "outcome": "inactive"}
{"smiles": "O=C1CCCN1", "outcome": "inactive"}
{"smiles": "CCC12COCN1COC2", "outcome": "inactive"}
{"smiles": "CC(C)=C[C@@H]1[C@@H](C(=O)OCc2coc(Cc3ccccc3)c2)C1(C)C", "outcome": "inactive"}
{"smiles": "Cc1cc(-c2cc(C)c(N)c(C)c2)cc(C)c1N", "outcome": "inactive"}
{"smiles": "c1ccc(-c2ccccc2)cc1", "outcome": "inactive"}
{"smiles": "O=C(NC(=O)c1c(F)cccc1F)Nc1cc(Cl)c(OC(F)(F)C(F)C(F)(F)F)cc1Cl", "note": "(centres undefined)", "outcome": "inactive"}
{"smiles": "COc1ccc2c3c1O[C@H]1[C@@H](O)C=C[C@H]4[C@@H](C2)N(C)CC[C@@]341", "activity change, negative = cytotoxicity": "2.66% (inactive)"}
{"smiles": "Clc1ccc(Cl)cc1", "outcome": "inactive"}
{"smiles": "Cc1ccc(N)cc1Cl", "outcome": "inactive"}
{"smiles": "O=c1n(Cl)c(=O)n(Cl)c(=O)n1Cl", "outcome": "inactive"}
{"smiles": "O=c1ccc(=O)[nH][nH]1", "outcome": "inactive"}
{"smiles": "COP(N)(=O)SC", "note": "(centres undefined)", "outcome": "inactive"}
{"smiles": "C1CC2OC2CC1C1CO1", "note": "(centres undefined)", "activity change, negative = cytotoxicity": "-5.36% (inactive)"}
{"smiles": "CC(C)OC(=O)Nc1ccccc1", "outcome": "inactive"}
{"smiles": "CC(C#N)CCC#N", "note": "(centres undefined)", "outcome": "inactive"}
{"smiles": "O=NN1CCCC1", "activity change, negative = cytotoxicity": "-1.55% (inactive)"}
{"smiles": "O=Cc1cccc(Oc2ccccc2)c1", "outcome": "inactive"}
{"smiles": "CC(C)N1C(=O)c2ccccc2NS1(=O)=O", "outcome": "inactive"}
{"smiles": "C#CC(C)(C)NC(=O)c1cc(Cl)cc(Cl)c1", "activity change, negative = cytotoxicity": "-6.02% (inactive)"}
{"smiles": "COC(=O)c1ccccc1N", "outcome": "inactive"}
{"smiles": "Cc1ccc(N)cc1N", "outcome": "inactive"}
{"smiles": "OCCN(CCO)CCO", "outcome": "inactive"}
{"smiles": "CCCCCCCCCCCC#N", "outcome": "inactive"}
{"smiles": "CN(C)CCO", "outcome": "inactive"}
{"smiles": "Nc1c(Cl)c(Cl)nc(C(=O)O)c1Cl", "outcome": "inactive"}
{"smiles": "CC(C)(C)OOC(=O)c1ccccc1", "outcome": "inactive"}
{"smiles": "O=c1[nH]c(=O)[nH]c(=O)[nH]1", "outcome": "inactive"}
{"assay": "qHTS RealTime-Glo MT Cell Viability Assay in HepG2 cells - 8 hour (AID 1224873); note: nearly all actives have a fitted effect of over 55% in size", "conditions": "RealTime-Glo luminescence; series mostly up to 76.8 µM; viability change, negative = cytotoxic: at the top concentration", "summary_of_the_method": "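HepG2 cells mixed with RealTime-Glo MT reagents (NanoLuc plus cell-permeant prosubstrate) were seeded at 600 cells/well, incubated 5 h at 37 C/5% CO2, then pinned with compounds in DMSO; nonlytic luminescence tracked viability during 40 h treatment.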"}
{"smiles": "[N-]=[N+]=[N-]", "outcome": "inactive"}
{"smiles": "CCc1cccc(C)c1N(C(=O)CCl)C(C)COC", "note": "(centres undefined)", "outcome": "inactive"}
{"smiles": "CC(C)C1(C)N=C(c2nc3ccccc3cc2C(=O)O)NC1=O", "note": "(centres undefined)", "outcome": "inactive"}
{"smiles": "C#CCN(C)[C@H](C)Cc1ccccc1", "outcome": "inactive"}
{"smiles": "CN1C(=O)CN=C(c2ccccc2)c2cc(Cl)ccc21", "outcome": "inactive"}
{"smiles": "CC(Br)C(=O)O", "note": "(centres undefined)", "outcome": "inactive"}
{"smiles": "O=C1CCCN1", "outcome": "inactive"}
{"smiles": "CCC12COCN1COC2", "outcome": "inactive"}
{"smiles": "CC(C)=C[C@@H]1[C@@H](C(=O)OCc2coc(Cc3ccccc3)c2)C1(C)C", "outcome": "inactive"}
{"smiles": "Cc1cc(-c2cc(C)c(N)c(C)c2)cc(C)c1N", "outcome": "inactive"}
{"smiles": "c1ccc(-c2ccccc2)cc1", "outcome": "inactive"}
{"smiles": "Nc1ccc(Oc2ccc(N)cc2)cc1", "outcome": "inactive"}
{"smiles": "O=C(NC(=O)c1c(F)cccc1F)Nc1cc(Cl)c(OC(F)(F)C(F)C(F)(F)F)cc1Cl", "note": "(centres undefined)", "outcome": "inactive"}
{"smiles": "O=[N+]([O-])c1ccc(Oc2ccc(Cl)cc2Cl)cc1", "outcome": "inactive"}
{"smiles": "COc1ccc2c3c1O[C@H]1[C@@H](O)C=C[C@H]4[C@@H](C2)N(C)CC[C@@]341", "outcome": "inactive"}
{"smiles": "Clc1ccc(Cl)cc1", "outcome": "inactive"}
{"smiles": "Cc1ccc(N)cc1Cl", "outcome": "inactive"}
{"smiles": "O=c1n(Cl)c(=O)n(Cl)c(=O)n1Cl", "outcome": "inactive"}
{"smiles": "O=c1ccc(=O)[nH][nH]1", "outcome": "inactive"}
{"smiles": "COP(N)(=O)SC", "note": "(centres undefined)", "outcome": "inactive"}
{"smiles": "CCOC(=O)c1ccccc1C(=O)OCC", "outcome": "inactive"}
{"smiles": "C1CC2OC2CC1C1CO1", "note": "(centres undefined)", "outcome": "inactive"}
{"smiles": "CC(C)OC(=O)Nc1ccccc1", "outcome": "inactive"}
{"smiles": "CC(C#N)CCC#N", "note": "(centres undefined)", "outcome": "inactive"}
{"smiles": "O=NN1CCCC1", "outcome": "inactive"}
{"smiles": "O=Cc1cccc(Oc2ccccc2)c1", "outcome": "inactive"}
{"smiles": "CC(C)N1C(=O)c2ccccc2NS1(=O)=O", "outcome": "inactive"}
{"smiles": "C#CC(C)(C)NC(=O)c1cc(Cl)cc(Cl)c1", "outcome": "inactive"}
{"smiles": "COC(=O)c1ccccc1N", "outcome": "inactive"}
{"smiles": "Cc1ccc(N)cc1N", "outcome": "inactive"}
{"smiles": "OCCN(CCO)CCO", "outcome": "inactive"}
{"smiles": "CCCCCCCCCCCC#N", "outcome": "inactive"}
{"smiles": "CN(C)CCO", "outcome": "inactive"}
{"smiles": "Nc1c(Cl)c(Cl)nc(C(=O)O)c1Cl", "outcome": "inactive"}
{"smiles": "CC(C)(C)OOC(=O)c1ccccc1", "outcome": "inactive"}
{"smiles": "O=c1[nH]c(=O)[nH]c(=O)[nH]1", "outcome": "inactive"}
